From the supplement of paper PMC13380429

Tested on: Vero E6 infected with SARS-CoV-2
Assay: inhibition of SARS-CoV-2 cytopathic effect; higher = more antiviral protection, active = above 15
Conditions: 48 h

Measured: inhibition of SARS-CoV-2 cytopathic effect

Clc1ccc(C(c2ccc(Cl)cc2)C(Cl)(Cl)Cl)cc1
inactive: 1 nM 1.71% | 8.33 nM 4.86% | 100 nM 0.57% | 833.33 nM -1.73% | 10000 nM -1.33%

CC(C)(C)c1cc(C=C(C#N)C#N)cc(Br)c1O
inactive: 1 nM 0.94% | 8.33 nM -0.19% | 100 nM 0.29% | 833.33 nM -1.48% | 10000 nM 4.93%

O=C1C(O)=C([C@H]2CC[C@H](c3ccc(Cl)cc3)CC2)C(=O)c2ccccc21 [atovaquone]
inactive: 1 nM 0.09% | 8.33 nM -1.67% | 100 nM -3.09% | 833.33 nM -1.77% | 10000 nM -9.21%

CN(CCOc1ccc(-c2ccc3c(c2)OCO3)cc1C(C)(C)C)CC(=O)O
inactive: 1 nM 1.26% | 8.33 nM -3.67% | 100 nM -6.89% | 833.33 nM -0.1% | 10000 nM -1.31%

CCOC(=O)CCC(=O)O[C@H]1[C@H](O[C@@H]2[C@@H](C)[C@H](O[C@H]3C[C@@](C)(OC)[C@@H](O)[C@H](C)O3)[C@@H](C)C(=O)O[C@H](CC)[C@@](C)(O)[C@H](O)[C@@H](C)C(=O)[C@H](C)C[C@@]2(C)O)O[C@H](C)C[C@@H]1N(C)C [erythromycin-ethylsuccinate]
inactive: 1 nM 0.01% | 8.33 nM 0.11% | 100 nM 0.57% | 833.33 nM 0.29% | 10000 nM -0.24%

O=C(O)COc1cccc(CN(Cc2ccc(-n3cccn3)cc2)S(=O)(=O)c2cccnc2)c1 [taprenepag]
inactive: 1 nM 0.31% | 8.33 nM -1.59% | 100 nM -0.6% | 833.33 nM -0.14% | 10000 nM 0.98%
